1 sequence from article PMC7862700, “An all-to-all approach to the identification of sequence-specific readers for epigenetic DNA modifications on cytosine” can be followed below.

Holding throughout (assay): DAPPL (digital affinity profiling via proximity ligation, sequencing); 10 mM Tris-HCl pH 7.5, 50 mM NaCl, 1 mM DTT, 4% glycerol, room temperature, 30 min; GST-TFs on glutathione beads, 16-mer random dsDNA library, 0.1% formaldehyde crosslink after washing; high values mean tight binding
Holding throughout (conditions): protein: recombinant; tags: N-terminal GST; dsDNA, one strand shown

The target of assay [1] is T1, FLI1 (Homo sapiens, UniProt Q01543 1-452).
T1 sequence: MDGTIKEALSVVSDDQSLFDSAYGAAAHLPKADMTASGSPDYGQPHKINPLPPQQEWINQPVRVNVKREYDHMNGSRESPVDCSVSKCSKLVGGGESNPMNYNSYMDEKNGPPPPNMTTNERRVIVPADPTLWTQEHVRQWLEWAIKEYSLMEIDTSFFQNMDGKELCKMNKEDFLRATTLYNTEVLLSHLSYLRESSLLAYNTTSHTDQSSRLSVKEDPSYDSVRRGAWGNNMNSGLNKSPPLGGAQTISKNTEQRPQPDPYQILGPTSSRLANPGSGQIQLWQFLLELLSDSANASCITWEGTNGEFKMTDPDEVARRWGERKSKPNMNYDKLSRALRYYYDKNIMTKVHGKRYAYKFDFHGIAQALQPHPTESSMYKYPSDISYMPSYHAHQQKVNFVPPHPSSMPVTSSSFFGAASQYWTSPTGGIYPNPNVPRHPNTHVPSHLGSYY
Put shortly: (§1)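 Binding signal is given per hexamer as its read frequency for a factor divided by its frequency in the tag-only sample. GST-fused human transcription factors were expressed in yeast, captured on glutathione beads, barcoded with DNA and pooled with that sample, then incubated with 200 nmole of a 16-mer random double-stranded DNA library in Tris/NaCl/DTT/glycerol buffer for 30 min at room temperature. The pools were then washed, crosslinked, proximity-ligated, amplified by PCR and sequenced on an Illumina NextSeq500.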

The target of assay [2] is T2, ELK1 (Homo sapiens, UniProt P19419 1-428).
T2 sequence: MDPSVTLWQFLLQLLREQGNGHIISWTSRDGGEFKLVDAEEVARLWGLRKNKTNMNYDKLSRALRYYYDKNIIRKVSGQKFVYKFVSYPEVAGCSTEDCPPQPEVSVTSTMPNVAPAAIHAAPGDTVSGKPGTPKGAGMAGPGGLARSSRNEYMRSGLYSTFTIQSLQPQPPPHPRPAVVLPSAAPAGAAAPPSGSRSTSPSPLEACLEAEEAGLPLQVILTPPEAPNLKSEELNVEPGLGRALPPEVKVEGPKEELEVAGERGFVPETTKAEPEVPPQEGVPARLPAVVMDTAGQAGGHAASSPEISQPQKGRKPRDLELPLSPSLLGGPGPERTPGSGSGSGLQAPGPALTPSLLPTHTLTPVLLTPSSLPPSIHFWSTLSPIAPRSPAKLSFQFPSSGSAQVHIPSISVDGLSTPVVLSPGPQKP
Put shortly:
as §1

Assay [3] addresses T3, GABPA (Homo sapiens, UniProt Q06546 1-454).
T3 sequence: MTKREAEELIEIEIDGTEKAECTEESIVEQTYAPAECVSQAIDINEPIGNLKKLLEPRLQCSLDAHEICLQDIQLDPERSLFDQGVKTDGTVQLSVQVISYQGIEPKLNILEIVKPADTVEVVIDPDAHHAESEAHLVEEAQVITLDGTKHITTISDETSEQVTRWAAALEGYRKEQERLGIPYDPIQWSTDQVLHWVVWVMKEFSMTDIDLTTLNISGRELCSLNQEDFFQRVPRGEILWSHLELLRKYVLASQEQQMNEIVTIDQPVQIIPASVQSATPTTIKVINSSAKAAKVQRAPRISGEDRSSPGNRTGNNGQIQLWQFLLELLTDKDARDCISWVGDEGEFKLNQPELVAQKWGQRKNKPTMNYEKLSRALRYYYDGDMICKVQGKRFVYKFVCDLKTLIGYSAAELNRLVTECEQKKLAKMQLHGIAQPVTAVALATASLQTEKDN
Put shortly:
as §1

Assay [4] addresses T4, ERG (Homo sapiens, UniProt P11308 1-479).
T4 sequence: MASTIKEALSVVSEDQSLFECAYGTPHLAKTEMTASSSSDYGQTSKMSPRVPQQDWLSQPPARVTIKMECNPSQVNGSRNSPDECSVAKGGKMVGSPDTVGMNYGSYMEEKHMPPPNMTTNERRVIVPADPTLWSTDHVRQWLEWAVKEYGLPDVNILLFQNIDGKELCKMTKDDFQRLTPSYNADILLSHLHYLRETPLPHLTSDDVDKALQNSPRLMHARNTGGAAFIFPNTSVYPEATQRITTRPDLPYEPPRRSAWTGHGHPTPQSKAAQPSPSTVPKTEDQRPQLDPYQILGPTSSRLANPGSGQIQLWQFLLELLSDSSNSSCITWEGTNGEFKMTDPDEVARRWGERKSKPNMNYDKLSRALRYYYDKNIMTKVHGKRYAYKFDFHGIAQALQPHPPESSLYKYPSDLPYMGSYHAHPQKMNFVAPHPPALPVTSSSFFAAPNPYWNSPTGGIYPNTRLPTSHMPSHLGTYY
Put shortly: as §1

Assay [5] addresses ELF1 (Homo sapiens, UniProt P32519 1-619). Put shortly: as §1
The target of assay [6] is T5, EHF (Homo sapiens, UniProt Q9NZC4 1-300).
T5 sequence: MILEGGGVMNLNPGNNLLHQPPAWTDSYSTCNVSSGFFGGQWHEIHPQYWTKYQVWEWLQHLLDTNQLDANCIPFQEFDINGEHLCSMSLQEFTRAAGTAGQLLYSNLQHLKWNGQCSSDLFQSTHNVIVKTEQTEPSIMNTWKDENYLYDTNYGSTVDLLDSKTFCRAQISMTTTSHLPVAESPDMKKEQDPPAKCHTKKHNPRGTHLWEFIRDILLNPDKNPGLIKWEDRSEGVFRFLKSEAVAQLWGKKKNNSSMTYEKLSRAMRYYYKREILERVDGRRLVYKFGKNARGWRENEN
Put shortly: as §1

Assay [7] has as its target SPI1 (Homo sapiens, UniProt P17947 1-270). Put shortly:
as §1

Assay [8] concerns the target SPIB (Homo sapiens, UniProt Q01892 1-262). Put shortly: as §1
In assay [9] the target is T6, ELK3 (Homo sapiens, UniProt P41970 1-407).
T6 sequence: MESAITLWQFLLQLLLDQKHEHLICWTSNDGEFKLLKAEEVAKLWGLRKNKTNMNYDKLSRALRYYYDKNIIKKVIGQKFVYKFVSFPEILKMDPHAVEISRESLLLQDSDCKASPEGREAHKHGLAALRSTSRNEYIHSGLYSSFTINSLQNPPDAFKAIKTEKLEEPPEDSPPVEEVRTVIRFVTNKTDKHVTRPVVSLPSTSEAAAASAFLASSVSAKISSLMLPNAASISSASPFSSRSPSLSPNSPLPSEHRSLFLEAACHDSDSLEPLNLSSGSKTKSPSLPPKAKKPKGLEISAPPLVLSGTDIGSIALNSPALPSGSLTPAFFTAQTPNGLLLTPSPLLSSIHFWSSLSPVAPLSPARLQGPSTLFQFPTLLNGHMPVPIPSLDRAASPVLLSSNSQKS
Put shortly: as §1

The target of assay [10] is T7, FEV (Homo sapiens, UniProt Q99581 1-238).
T7 sequence: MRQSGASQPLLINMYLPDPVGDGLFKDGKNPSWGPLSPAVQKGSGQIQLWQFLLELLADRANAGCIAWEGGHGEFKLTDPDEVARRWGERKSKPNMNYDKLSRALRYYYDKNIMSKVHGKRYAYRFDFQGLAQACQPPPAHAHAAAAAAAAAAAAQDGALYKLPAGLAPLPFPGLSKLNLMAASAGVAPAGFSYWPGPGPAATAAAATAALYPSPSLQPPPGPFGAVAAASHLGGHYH
Put shortly: as §1

In assay [11] the target is ETV5 (Homo sapiens, UniProt P41161 1-510). Put shortly: as §1
In assay [12] the target is T8, SPIC (Homo sapiens, UniProt Q8N5J4 1-248).
T8 sequence: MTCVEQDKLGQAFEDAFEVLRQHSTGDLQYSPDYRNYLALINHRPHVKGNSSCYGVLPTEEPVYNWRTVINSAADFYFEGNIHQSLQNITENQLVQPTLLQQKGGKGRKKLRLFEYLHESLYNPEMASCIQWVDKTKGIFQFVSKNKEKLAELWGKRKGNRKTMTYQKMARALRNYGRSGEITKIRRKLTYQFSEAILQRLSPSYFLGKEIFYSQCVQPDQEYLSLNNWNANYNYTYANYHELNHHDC
Put shortly: as §1

The target of assay [13] is ELF4 (Homo sapiens, UniProt Q99607 1-663). Put shortly:
as §1

The target of assay [14] is T9, ELK4 (Homo sapiens, UniProt P28324-2 1-405).
T9 sequence: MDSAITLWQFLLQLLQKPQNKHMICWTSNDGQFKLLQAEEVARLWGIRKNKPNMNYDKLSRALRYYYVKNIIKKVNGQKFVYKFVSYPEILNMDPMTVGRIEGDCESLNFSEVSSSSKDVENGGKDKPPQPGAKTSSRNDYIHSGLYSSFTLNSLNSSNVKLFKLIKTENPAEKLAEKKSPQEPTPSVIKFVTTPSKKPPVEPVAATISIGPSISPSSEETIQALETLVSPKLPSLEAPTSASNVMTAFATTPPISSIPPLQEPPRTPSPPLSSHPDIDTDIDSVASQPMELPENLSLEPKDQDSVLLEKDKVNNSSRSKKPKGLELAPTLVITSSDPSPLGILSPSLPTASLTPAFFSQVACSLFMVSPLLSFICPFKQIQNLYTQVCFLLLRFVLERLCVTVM
Put shortly: as §1

The target in assay [15] is T10, ETV2 (Homo sapiens, UniProt O00321 1-342).
T10 sequence: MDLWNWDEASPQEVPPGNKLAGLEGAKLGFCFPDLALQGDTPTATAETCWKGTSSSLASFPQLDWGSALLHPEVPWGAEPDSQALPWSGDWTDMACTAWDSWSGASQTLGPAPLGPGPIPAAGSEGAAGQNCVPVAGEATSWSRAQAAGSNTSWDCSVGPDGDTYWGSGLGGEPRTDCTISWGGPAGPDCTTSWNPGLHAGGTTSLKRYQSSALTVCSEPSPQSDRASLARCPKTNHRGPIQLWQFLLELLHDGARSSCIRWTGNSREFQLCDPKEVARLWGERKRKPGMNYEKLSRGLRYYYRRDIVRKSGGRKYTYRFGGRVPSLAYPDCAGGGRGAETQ
Put shortly:
as §1

Assay [16] concerns the target T11, ELF3 (Homo sapiens, UniProt P78545 1-371).
T11 sequence: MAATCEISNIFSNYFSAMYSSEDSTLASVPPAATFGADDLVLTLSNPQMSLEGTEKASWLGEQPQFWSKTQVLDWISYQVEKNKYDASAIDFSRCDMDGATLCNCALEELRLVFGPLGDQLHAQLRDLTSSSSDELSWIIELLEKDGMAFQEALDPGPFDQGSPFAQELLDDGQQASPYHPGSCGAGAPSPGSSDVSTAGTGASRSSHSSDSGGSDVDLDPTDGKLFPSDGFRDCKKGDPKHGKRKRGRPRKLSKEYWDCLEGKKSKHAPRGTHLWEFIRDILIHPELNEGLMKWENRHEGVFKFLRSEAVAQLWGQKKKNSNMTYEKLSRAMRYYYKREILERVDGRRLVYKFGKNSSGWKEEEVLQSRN
Put shortly:
as §1

The target in assay [17] is CRX (Homo sapiens, UniProt O43186 1-299). Put shortly: as §1
The target of assay [18] is ETV1 (Homo sapiens, UniProt P50549 1-477). Put shortly:
as §1

Sequence of CRX (O43186 whole entry): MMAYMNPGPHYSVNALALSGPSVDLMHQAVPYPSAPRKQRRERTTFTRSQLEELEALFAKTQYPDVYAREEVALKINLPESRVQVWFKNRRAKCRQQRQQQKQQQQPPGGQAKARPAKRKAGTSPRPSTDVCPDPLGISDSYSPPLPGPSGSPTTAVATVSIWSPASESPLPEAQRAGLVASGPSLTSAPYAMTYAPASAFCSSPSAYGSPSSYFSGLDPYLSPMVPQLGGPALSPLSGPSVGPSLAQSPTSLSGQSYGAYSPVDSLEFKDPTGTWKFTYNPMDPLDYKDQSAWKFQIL
Sequence of ETV1 (P50549 whole entry): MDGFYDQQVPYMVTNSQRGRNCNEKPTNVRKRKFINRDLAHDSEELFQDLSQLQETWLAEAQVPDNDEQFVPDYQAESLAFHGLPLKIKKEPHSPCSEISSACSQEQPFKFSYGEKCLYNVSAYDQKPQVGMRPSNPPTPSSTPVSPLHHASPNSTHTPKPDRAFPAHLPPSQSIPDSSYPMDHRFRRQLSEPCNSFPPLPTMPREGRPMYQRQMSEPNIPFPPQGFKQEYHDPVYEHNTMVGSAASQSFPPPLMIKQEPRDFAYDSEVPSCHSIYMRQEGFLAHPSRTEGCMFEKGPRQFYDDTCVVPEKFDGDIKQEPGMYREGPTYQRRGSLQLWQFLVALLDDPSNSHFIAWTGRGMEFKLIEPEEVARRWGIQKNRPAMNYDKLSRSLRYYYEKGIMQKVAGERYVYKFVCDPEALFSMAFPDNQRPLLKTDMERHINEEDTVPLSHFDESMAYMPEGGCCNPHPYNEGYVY
Sequence of ETV5 (P41161 whole entry): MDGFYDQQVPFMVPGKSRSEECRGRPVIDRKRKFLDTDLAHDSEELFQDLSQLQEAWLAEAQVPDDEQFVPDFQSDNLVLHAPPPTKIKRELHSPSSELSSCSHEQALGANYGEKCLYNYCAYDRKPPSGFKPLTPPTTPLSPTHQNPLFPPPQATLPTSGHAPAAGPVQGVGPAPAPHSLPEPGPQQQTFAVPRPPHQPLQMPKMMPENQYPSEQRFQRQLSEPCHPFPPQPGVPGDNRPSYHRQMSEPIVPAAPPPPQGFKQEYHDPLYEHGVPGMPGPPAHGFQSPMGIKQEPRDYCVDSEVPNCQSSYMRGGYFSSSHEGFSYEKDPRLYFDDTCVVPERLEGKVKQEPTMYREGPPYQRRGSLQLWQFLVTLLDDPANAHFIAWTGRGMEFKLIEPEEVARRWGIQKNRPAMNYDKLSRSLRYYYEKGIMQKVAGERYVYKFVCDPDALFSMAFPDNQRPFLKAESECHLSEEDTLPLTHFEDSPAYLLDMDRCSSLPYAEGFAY
Sequence of ELF4 (Q99607 whole entry): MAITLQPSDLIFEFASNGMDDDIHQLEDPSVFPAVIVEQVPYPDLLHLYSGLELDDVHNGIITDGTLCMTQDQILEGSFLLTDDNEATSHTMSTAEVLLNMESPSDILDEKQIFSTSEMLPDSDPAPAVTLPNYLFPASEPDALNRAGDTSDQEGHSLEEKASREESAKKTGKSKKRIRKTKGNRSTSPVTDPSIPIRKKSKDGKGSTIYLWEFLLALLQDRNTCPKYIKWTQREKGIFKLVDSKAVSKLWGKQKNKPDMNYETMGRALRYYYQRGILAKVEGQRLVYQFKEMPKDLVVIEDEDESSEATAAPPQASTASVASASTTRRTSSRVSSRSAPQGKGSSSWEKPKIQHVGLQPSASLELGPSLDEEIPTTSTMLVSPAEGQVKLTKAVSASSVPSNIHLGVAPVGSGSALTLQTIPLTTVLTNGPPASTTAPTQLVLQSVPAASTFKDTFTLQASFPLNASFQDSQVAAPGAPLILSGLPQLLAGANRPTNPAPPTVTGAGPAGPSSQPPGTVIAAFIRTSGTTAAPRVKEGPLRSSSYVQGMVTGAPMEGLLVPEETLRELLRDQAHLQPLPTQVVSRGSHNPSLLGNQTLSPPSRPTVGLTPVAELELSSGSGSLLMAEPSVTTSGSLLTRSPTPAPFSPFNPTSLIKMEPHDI
Sequence of SPIB (Q01892 whole entry): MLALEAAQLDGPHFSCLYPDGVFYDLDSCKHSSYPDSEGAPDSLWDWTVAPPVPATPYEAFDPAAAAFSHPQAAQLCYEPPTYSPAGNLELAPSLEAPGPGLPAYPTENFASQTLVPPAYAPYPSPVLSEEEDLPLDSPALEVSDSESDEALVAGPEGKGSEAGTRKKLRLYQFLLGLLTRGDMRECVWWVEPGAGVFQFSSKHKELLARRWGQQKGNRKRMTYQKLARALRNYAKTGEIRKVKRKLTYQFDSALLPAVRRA
Sequence of ELF1 (P32519 whole entry): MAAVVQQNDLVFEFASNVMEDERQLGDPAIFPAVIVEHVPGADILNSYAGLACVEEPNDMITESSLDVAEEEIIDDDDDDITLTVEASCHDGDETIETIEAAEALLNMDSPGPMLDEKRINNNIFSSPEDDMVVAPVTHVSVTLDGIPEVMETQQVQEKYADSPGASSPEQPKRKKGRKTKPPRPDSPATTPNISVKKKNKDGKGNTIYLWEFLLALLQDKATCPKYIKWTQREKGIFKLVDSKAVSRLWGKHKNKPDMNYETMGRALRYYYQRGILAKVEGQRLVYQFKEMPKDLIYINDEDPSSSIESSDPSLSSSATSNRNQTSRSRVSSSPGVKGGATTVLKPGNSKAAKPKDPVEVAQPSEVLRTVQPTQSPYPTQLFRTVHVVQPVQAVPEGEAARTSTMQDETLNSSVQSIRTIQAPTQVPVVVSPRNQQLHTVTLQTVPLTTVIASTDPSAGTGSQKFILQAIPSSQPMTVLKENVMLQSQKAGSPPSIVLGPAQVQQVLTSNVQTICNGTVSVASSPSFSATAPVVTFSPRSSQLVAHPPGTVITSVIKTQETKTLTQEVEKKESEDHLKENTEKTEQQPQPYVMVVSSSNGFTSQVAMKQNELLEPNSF

For ATACGT, the binding signal in [1] is 1.12 fold enrichment (6-mer frequency, TF over GST control); in [2], 1.14 fold enrichment (6-mer frequency, TF over GST control); in assay [3], 1.11 fold enrichment (6-mer frequency, TF over GST control); in assay [4], 1.09 fold enrichment (6-mer frequency, TF over GST control); in assay [5] it was 1.11 fold enrichment (6-mer frequency, TF over GST control); in assay [6], 1.24 fold enrichment (6-mer frequency, TF over GST control). The binding signal was 1.06 fold enrichment (6-mer frequency, TF over GST control) in assay [7]; 1.13 fold enrichment (6-mer frequency, TF over GST control) in assay [8]; 1.12 fold enrichment (6-mer frequency, TF over GST control) in [9]; 1.11 fold enrichment (6-mer frequency, TF over GST control) in assay [10]; 1.13 fold enrichment (6-mer frequency, TF over GST control) in assay [11]; 1.09 fold enrichment (6-mer frequency, TF over GST control) in assay [12]. Moreover, the binding signal in assay [13] was 1.08 fold enrichment (6-mer frequency, TF over GST control); in assay [14], 1.15 fold enrichment (6-mer frequency, TF over GST control); in assay [15] it was 1.04 fold enrichment (6-mer frequency, TF over GST control); in [16] it was 1.1 fold enrichment (6-mer frequency, TF over GST control); in assay [17] it was 1.01 fold enrichment (6-mer frequency, TF over GST control); in assay [18] it was 1.13 fold enrichment (6-mer frequency, TF over GST control).
